# From PubChem BioAssay (NCI)
# The panel holds about 83,000 compounds, 20% with a hit somewhere; the sample as a whole holds those more often.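 Plates (96-well) were seeded with cells, treated with compound at one concentration, and incubated for 48 hours before percent growth was determined.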 Values without a mark were called inactive. The source made the active and inactive calls. How the source made its calls: active means growth percent below 10; inactive means the rest.
# Columns and labels:
# Test in all cases: NCI-60 one-dose screen, 48 h (100 = growth as untreated, 0 = no growth, -100 = all killed)
# Details in all cases: 10 µM unless noted
# [1] = tested on: RPMI-8226 leukemia
# [2] = tested on: OVCAR-8 ovarian
# [3] = tested on: OVCAR-5 ovarian
# [4] = tested on: OVCAR-4 ovarian
# [5] = tested on: SK-OV-3 ovarian
# [6] = tested on: OVCAR-3 ovarian
# [7] = tested on: NCI/ADR-RES ovarian
# [8] = tested on: T-47D breast
# [9] = tested on: BT-549 breast
# [10] = tested on: MDA-MB-435 melanoma
# [11] = tested on: SW-620 colon
# [12] = tested on: MCF7 breast
# [13] = tested on: HCT-116 colon
# [14] = tested on: HCC-2998 colon
# [15] = tested on: KM12 colon
# [16] = tested on: HS 578T breast
# [17] = tested on: IGROV1 ovarian
Structure (SMILES),growth [1],growth [2],growth [3],growth [4],growth [5],growth [6],growth [7],growth [8],growth [9],growth [10],growth [11],growth [12],growth [13],growth [14],growth [15],growth [16],growth [17]
COc1ccc2c(c1)nnc1c3cccnc3[nH]c21,-41.9% (active),3.13% (active),36.1%,14.8%,19%,-51.1% (active),13.8%,6.14% (active),4.75% (active),13.8%,-12.5% (active),-43.5% (active),-74% (active),40.6%,30%,–,–
CC(C)(C)NC(C1=CC(C)(C)c2ccccc2C1=O)c1ccccc1 (configuration not stated),-44.9% (active),-47.9% (active),-75% (active),-52.9% (active),29.2%,-92.5% (active),-43.3% (active),-71.8% (active),-32.9% (active),-25.4% (active),-82.3% (active),-63.6% (active),-99.5% (active),-31.3% (active),-29.2% (active),46.4%,–
C/C(=N\N=C1/SCC(=O)N1c1ccccc1)c1ccco1,72.2%,103%,117%,146%,115%,–,104%,114%,127%,88.6%,109%,53.7%,92.7%,109%,103%,104%,60.8%
O=C(/C=C/c1ccco1)c1cccc(Nc2nc(Nc3ccccc3)nc(Nc3ccccc3)n2)c1,38.8%,49.5%,83.6%,62.1%,90.5%,61.8%,75.5%,48.6%,116%,102%,88%,28.3%,40.4%,68.5%,83.7%,92%,–
CN(C)C(=O)Nc1nc2cc(Cl)c(Cl)cc2[nH]1,-15.7% (active),13.6%,40.3%,33.9%,20.1%,-49.9% (active),3.19% (active),52.5%,39.5%,-24.5% (active),29.8%,15.4%,1.15% (active),14.2%,1.99% (active),–,–
Cc1cccc(NC(=O)CCc2ccc(N3C(N)=NC(N)=NC3(C)C)cc2)c1,32%,47.7%,46.7%,51.7%,60.3%,65.6%,95.6%,73.1%,45.8%,25.9%,33.5%,29.3%,18.9%,33.3%,22.7%,91.4%,–
COc1cc(/C=C/C(=O)c2c(C)[n+]([O-])c3ccccc3[n+]2[O-])ccc1O,104%,89.4%,110%,155%,97.8%,–,104%,111%,89.5%,78.6%,92.9%,93%,91.2%,116%,108%,99.4%,61.4%
Clc1ccc(CN2COc3c(ccc4cccnc34)C2)cc1Cl,-19.3% (active),-24% (active),5.97% (active),11.6%,13.4%,-1.22% (active),-19% (active),5.72% (active),8.99% (active),12.8%,18%,12.6%,-39.1% (active),-25.4% (active),7.75% (active),55.4%,–
CCCc1nn2c(CCC(=O)c3nc4ccc([N+](=O)[O-])cc4[nH]3)nnc2s1,133%,109%,97.5%,100%,110%,109%,104%,102%,111%,103%,97.6%,–,–,100%,104%,91.1%,101%
CC1(C)N=C(N)N=C(N)N1c1ccc(F)c(C(F)(F)F)c1,50.4%,8.44% (active),41.8%,55.3%,60.5%,53.9%,91.9%,91.1%,61.5%,40.6%,30.2%,26.8%,19.8%,34.3%,27.2%,99.3%,–
